From PubChem BioAssay AID1508600 (Functional Genomics Laboratory (NCATS/FGL), 2020)
Screen size: about 53,000 sequences; about 3,700 (7%) were called active.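 Rule for the calls: active = gene knockdowns whose robust z-score for IL-1 alpha signal is at least 2 or at most -2, so actives lie on both sides; inactive = the rest.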 The full list was thinned out, with actives kept by preference.

assay: Components of the Cytosolic LPS Sensing Pathway: Gene Identification via Genome-wide siRNA Screen; conditions: RAW264.7 macrophages, IL-1a HTRF, actives lie on both sides, screened at 100 nM (by protocol), cells primed 5 h with Pam3CSK4 first;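 note: robust z of the log signal after scaling to non-targeting control siRNA wells of the plate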
Procedure, shortened: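 Cells (RAW264.7, 1×10^4 per well) were transfected with siRNA at 100 nM and cultured 48h at 37 degrees C. Pam3CSK4 was added for 5 hours; LipidA transfection followed for 24 hour. IL-1a was then measured by HTRF.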

Row | Sequence | z-score
1 | CCUGAAGUGGAGAUUCAACTT against Kcnj6 | -1.27 (inactive)
2 | GCCAAACAUUGGUGGACAUTT against H2-D1 | 0.835 (inactive)
3 | CGCAACAGAUAGUAAAUAUTT against Ufsp2 | -1.21 (inactive)
4 | AAUGCAAACAAUGCAAAUGTT against Mt2 | -0.174 (inactive)
5 | GGCAGCAGAGAACAAGAAATT against Serbp1 | -1.43 (inactive)
6 | GGAGCUCAUAGACCAGCUUTT against Necab3 | 0.371 (inactive)
7 | GGAUGAGCUGAGGAAAUCCTT against Psd2 | -0.535 (inactive)
8 | GCUACAGACUGAACAAUGATT against Rbm17 | -2.08 (active)
9 | GGCUGUGACUUUUGAUCUATT against Prelid3b | 0.46 (inactive)
10 | CCCGCUUGUUCUGAUGAUATT against 2310039H08Rik | -2.26 (active)
11 | GGGACUCUUCACUUGAAAUTT against Ccl3 | -3.8e-05 (inactive)
12 | GCUAGGUGCUGCUACGAAATT against Tex13c3 | -0.0824 (inactive)
13 | GGAUGCUGACAACAUAUACTT against Plk3 | -0.726 (inactive)
14 | GGAUUUCACAGUCAAAAUUTT against Insrr | -0.825 (inactive)
15 | GGACUGCUUUUUUUACUCATT against Mta2 | -2.07 (active)
16 | GGGAUGAGUACAAGAAAAATT against Nsun3 | -0.927 (inactive)
17 | GCGUAUUACACCCUUGGAATT against Terf1 | -0.462 (inactive)
18 | GGAUUUCAAAGUGCUUUGCTT against Kifap3 | 3.44 (active)
19 | CCUCAUUCGAUACAUCUGUTT against Ints3 | 0.319 (inactive)
20 | CCAGCAUUAUCCAUAUCAATT against Nat2 | 0.786 (inactive)
21 | GCUUGAUGACUCUAAACCUTT against Runx2 | 1.29 (inactive)
22 | GGAUGUGUCAGAAAAGUUATT against Lars2 | 0.641 (inactive)

Row | Sequence | z-score
23 | GUUCUGCUUUUUGUCAUAUTT against Olfr1431 | -0.79 (inactive)
24 | GGGCAGAGUGGAGUAUCUGTT against Cbx4 | -1.35 (inactive)
25 | GGUCAGAGGUCGACCUAUUTT against Oas1h | -2.18 (active)
26 | GCAAGGAGGUCCAACUAAGTT against Fzd8 | 0.239 (inactive)
27 | GGAUCCAUCCGUCUCUAAGTT against Rprd2 | 0.628 (inactive)
28 | GCGUGGUGUAUUUGAAUCATT against Ch25h | 2.31 (active)
29 | GACUUCGGACAAAUGGUGCTT against Lce1f | 2.27 (active)
30 | GGCAGAUUGAUAAAAUUCATT against Stag1 | -0.223 (inactive)
31 | CCAGUUCGAUGUGGUAAUATT against St3gal5 | 1.11 (inactive)
32 | GCUCCAGGCAUUGAGAAUGTT against Hcfc1r1 | 1.98 (inactive)
33 | GGAAGUUAAGCAUAGUUUCTT against Flrt3 | 1.15 (inactive)
34 | CCCUAGCGGAAAUUGUCAATT against Nono | 0.328 (inactive)
35 | CUCUAGCUACUAUUUUCUCTT against Olfr824 | -1.57 (inactive)
36 | GGUGUCAAGAAGAAUGUCCTT against Megf11 | 3.2 (active)
37 | CCUGUUAAUGACACCCACGTT against Slc37a2 | -0.886 (inactive)
38 | GGGAUGGCCAUAGAACAGATT against Echdc2 | -0.211 (inactive)
39 | GGCUUUCGCUAGAAAACUCTT against Sftpc | 0.531 (inactive)
40 | GGUUCUGCUGGACAACUUUTT against Cyp46a1 | -0.377 (inactive)
41 | GGUCAAAAGACUGUACAUATT against Timm8a2 | 2.07 (active)
42 | GGUAAUAAACGGUAAAUUGTT against B430306N03Rik | -0.763 (inactive)
43 | GGCCCUUCAUGAAGAGCAATT against Carf | 2.07 (active)
44 | GGUGGUAACCAAUCAUUACTT against Cd200r1 | -0.296 (inactive)

Row | Sequence | z-score
45 | GGACAAGGAACAGAGCCUUTT against Rnf183 | -1.27 (inactive)
46 | GCUACAAGACUUUUACCAGTT against Tnfsf18 | -0.0821 (inactive)
47 | GGAUGAGAAUGGCACCAGUTT against Prima1 | -1.4 (inactive)
48 | GGAACACACCAUCAUCCAGTT against H2-Ea | 1.29 (inactive)
49 | GGCUUCUUUUUAAAAGUAGTT against Pcid2 | -1.28 (inactive)
50 | GCCAAAAAAGCUGUCAGUUTT against Nkx2-3 | -1.11 (inactive)
51 | GGAGUGUUUGAGAAAUACCTT against Pnpla7 | 3.32 (active)
52 | GGAGGUGCUAACCUAACAGTT against Ggh | -1.1 (inactive)
53 | ACAAGAUUGGGAUCAUCUATT against Rpl23a | 0.521 (inactive)
54 | GGCCUAAACCCUUUCAUCUTT against V1rb6 | -0.0202 (inactive)
55 | GCACUUUAAGAGACAAUGUTT against Gpr63 | 0.302 (inactive)
56 | GGGCAUUUCUUCAGCUAAUTT against Tfec | -1.04 (inactive)
57 | GGAAGACUGGUACACAUAATT against Tmem43 | -2.32 (active)
58 | GGAUCUGACAAGGUACAAGTT against Acsm5 | 0.145 (inactive)
59 | GGAUCAUCUAUACAGCACATT against Tgfb1i1 | -1.85 (inactive)
60 | GCUACUGACCAUUCUAACUTT against Tmem198b | 0.264 (inactive)
61 | GGUUUAGCUGCAUUAAAAGTT against Lrrc27 | 0.956 (inactive)
62 | CCCUCAACCAUUGUUCGAGTT against Rasal1 | -0.328 (inactive)
63 | GGAACUCCUGACUCUCAGATT against Htra2 | -1.19 (inactive)
64 | GGAGUAAAAAUGAGUAUGATT against Abcg3 | 0.534 (inactive)
65 | GGUCAUCCUUGCCAAUCUCTT against Olfr686 | -2.11 (active)
66 | GGUGUACCAAGUGUUUUCATT against Faf2 | 3.08 (active)

Row | Sequence | z-score
67 | GGAGAAAGUUGAACGUAUUTT against Cct2 | -2.58 (active)
68 | GGUUAUUAAGGAUAAACUGTT against Cops5 | 2.28 (active)
69 | CCUGGAUGCAGGUUAAGCUTT against Dppa5a | -0.817 (inactive)
70 | GGCAAUACAAACAAGUUCUTT against Klhdc2 | 1.05 (inactive)
71 | GGAAACCAACUUCAGCCUGTT against Gfra1 | -0.0125 (inactive)
72 | GGUUAAAGUUAAAUCUGUCTT against C6 | -2.35 (active)
73 | GGAACCAGAUCUCAUGCCCTT against Endov | -1.47 (inactive)
74 | GGAGAGUGCUGUGAAGCCATT against Vegfb | -0.943 (inactive)
75 | GCUAUGAAGAAAAAUCGGATT against Mettl21e | 0.362 (inactive)
76 | GAUGACUAGCUCUACUUUATT against Olfr738 | -0.0882 (inactive)
77 | GGCCUGAAGCAGCUUAUCUTT against Chad | -1.56 (inactive)
78 | GCUGAAGUCUCUUCAAUGCTT against Trappc6b | -0.71 (inactive)
79 | GGGACAAAAGCAAUCAAACTT against H2-M11 | 2.06 (active)
80 | GGCAGAUUCUAAAUAUAGCTT against Itga9 | -0.52 (inactive)
81 | CGUGGAUGAUACCAAAAUGTT against Igsf21 | -0.73 (inactive)
82 | GUGAAGAGGAGCAGGACUUTT against Klrc3 | 0.261 (inactive)
83 | GGUGGAUUAAGUCUCAAAATT against Pcdhb22 | 0.592 (inactive)
84 | GGACUUUGACCCGUACUAUTT against Scn8a | 0.951 (inactive)
85 | GGUGAAACCUGUCAUUCACTT against Dcdc2a | -0.405 (inactive)
86 | GCGAAUUGGAACAGCUGACTT against Sh3glb1 | -0.982 (inactive)
87 | GGGUUGAAGUUUGUCGAAATT against Nlgn1 | 0.496 (inactive)
88 | CGCAGUUCAUCGCAUGAUUTT against Arhgef12 | 0.611 (inactive)

Row | Sequence | z-score
89 | GCGAGUAGGACCAGUGAAATT against Xpo1 | -2.67 (active)
90 | CGAACUUGUACAGAAGAAUTT against Slfn3 | -0.311 (inactive)
91 | GGCUUACAAUGUGAUUUACTT against Cd7 | 1.92 (inactive)
92 | GGUCGACAUUGAAGCUAUUTT against Ralyl | -0.517 (inactive)
93 | GGUAACUAUGAAGAGAUCATT against Neu2 | 0.312 (inactive)
94 | GGUGCUGAUUACAGUAGAATT against Pcdhga10 | 2.01 (active)
95 | GGUGGCUUUAGGGAACAUUTT against Dctn3 | 0.369 (inactive)
96 | GGUGAGCAAAGCCAAGAAGTT against Sgpl1 | -1.42 (inactive)
97 | GGUGACUUCCACUCUAACUTT against Sohlh2 | -2.57 (active)
98 | CCAGCGAUCUUCCCAUUCUTT against Ccr8 | -0.844 (inactive)
99 | GGGCUAAAGUUGAUAAUAATT against Psmc3 | -2.02 (active)
100 | GGUCAGAUACAAUGUAUAUTT against Ap1s3 | -0.793 (inactive)
101 | GGUGGACAUUCCUAAGAUUTT against Ago1 | -0.97 (inactive)
102 | GGCUGACUGGACAAUAAAGTT against Krt85 | -1.28 (inactive)
103 | GGAUCUGAAGACAUGGAGATT against H2-M1 | 0.659 (inactive)
104 | GCUCAUUGCACUUGCCAAGTT against Tcea2 | -0.0377 (inactive)
105 | CGAUGACGAUGCCUAACCATT against Dgkeos | -2.34 (active)
106 | CGGAAAAAUGGAAGUAUAGTT against Mrtfb | -0.687 (inactive)
107 | GGCUAUUGUGGAGAAGAUCTT against Cblif | -2.07 (active)
108 | GGUCACAGAAUCGGUUUCATT against Cuta | 1.02 (inactive)
